Casp1 inh: allosteric or competitive inhibitors of human caspase-1 | Potency, µM (top dose mostly 57.5 µM), hits mostly inhibitors | Caspase-1 enzyme, Ac-WEHD-AFC fluorogenic rate | P29466 | AID 900 | 75,000 compounds, 0.03% hits
Caspase-7 inhib: allosteric or competitive inhibitors of human caspase-7. recombinant caspase-7, Ac-DEVD-AFC fluorescence rate. Potency, µM (top dose mostly 57.5 µM), hits mostly inhibitors. 75,000 compounds, 0.02% hits. AID 889; active means well fitted inhibition curve with a large enough effect in the main read-out, with a control signal flat, not every such curve was filed as active; inconclusive means small, poorly fitted or top-dose-only effect, or a change in a side signal
TSHR ag: TSH receptor (human) agonism; P16473; HEK293-CNG-TSHR cells (CNG channel as cAMP sensor), membrane potential dye, cAMP; Potency, µM (highest dose often 57.1 µM), usual class: activators; 73,000 compounds, 0.48% hits; active means well fitted activation curve with a large enough effect in the main read-out, with a control signal flat, not every such curve was filed as active; inconclusive means small, poorly fitted or top-dose-only effect, or a change in a side signal; inactive means no such curve, though single readings can be large or run the other way; reference of the percent scale not stated here;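 further: the control signal comes from parental cells without the receptor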
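cAMP rise detected as CNG-channel membrane depolarization by fluorescent dye (emission 590 nm), 30 min after compound, following 60 min dye loading containing 100 uM RO 20-1724 at room temperature. Cells: TSHR/CNG HEK 293, with parental CNG HEK 293 as control.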
HEK293 cAMP ctrl: raises cAMP in parental HEK293 cells, TSHR agonist counter-screen; Potency, µM (top dose mostly 57.1 µM), most hits filed as activators; 73,000 compounds, 2.5% hits; parental HEK293 CNG cAMP sensor, membrane potential fluorescence; further: nearly all actives have a fitted effect of over 55% in size
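Parental HEK 293 cells stably expressing a cAMP-gated CNG channel were loaded with membrane potential dye containing 100 uM RO 20-1724 for 60 min. Compound added for 30 min; depolarization read as fluorescence intensity at 590 nm.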
Of the large screens only hits and unclear results are named; the others gave an inactive call. An excerpt weighted towards active compounds, which were near 2.6% of everything screened. Unless noted, the call rests on the fitted dose curve; in most records, active means well fitted curve in the direction sought with a large enough effect; inconclusive means small, poorly fitted or top-dose-only effect, or another doubt; inactive means no such curve, though single readings can be large; an effect the other way counts as inactive or inconclusive.

COc1ccc(CN(C(=O)CN2C(=O)C(C)Oc3ccccc32)C2CCCC2)c(OC)c1 (stereo not given)	TSHR ag inconclusive, HEK293 cAMP ctrl 25µM
COc1ccc2cc(C(=O)CCC(=O)O)ccc2c1	none
Nc1ncnc2c1ncn2[C@@H]1O[C@@H](C(=O)NC2CC2)[C@H](O)[C@@H]1O	TSHR ag inconclusive, HEK293 cAMP ctrl 0.25µM
CC(=O)c1c(C(C)=O)c(C)n(NC(=O)c2cccnc2)c1C	TSHR ag inconclusive, HEK293 cAMP ctrl 4µM
O=[N+]([O-])c1ccc(Cl)cc1Cl	TSHR ag inconclusive
COc1ccc(CNc2cc(C)nc3ncnn23)c(OC)c1	TSHR ag inconclusive, HEK293 cAMP ctrl 4µM
Cc1ccc(-c2nnn(CC(=O)N(Cc3ccco3)C(C(=O)NC(C)(C)C)c3cccs3)n2)o1 (stereo not given)	TSHR ag inconclusive, HEK293 cAMP ctrl 20µM
Cn1c(C(=O)N2CCCC(C(=O)NCc3cccs3)C2)cc2sccc21 (stereo not given)	TSHR ag 25µM
O=C1CSC(c2cn(-c3ccccc3)nc2-c2cccs2)N1CC1CCCO1 (stereo not given)	TSHR ag 10µM
CCc1cccc2c(-c3ccccc3)c3c(nc12)OCC3	TSHR ag inconclusive, HEK293 cAMP ctrl inconclusive
N#CCCn1c2ccccc2c2nc3ccccc3nc21	Caspase-7 inhib inconclusive (no result: Casp1 inh)
CC(C)N(Cc1nc(-c2ccccc2)no1)C(=O)COc1ccccc1	none (no result: TSHR ag)
CCC/C=C(\CCC)C(NC(=O)c1cccs1)c1ccc(C(F)(F)F)cc1 (stereo not given)	TSHR ag inconclusive, HEK293 cAMP ctrl inconclusive
NS(=O)(=O)c1ccc(C(=O)O)cc1	none
Cc1ccc(C)c(N2CCN(C(=O)c3ccc(CS(=O)(=O)c4ccccc4C)o3)CC2)c1	TSHR ag inconclusive, HEK293 cAMP ctrl inconclusive
Cc1ccc(S(=O)(=O)N2CCN(C(=O)CN3CCOCC3)C2c2ccccc2)cc1 (stereo not given)	TSHR ag inconclusive, HEK293 cAMP ctrl 20µM
COCCNc1ncnc2ccc(-c3ccc(N(C)C)cc3)cc12	none
Cc1ccc(C)c(Cn2c(CO)nc3ccccc32)c1	TSHR ag inconclusive, HEK293 cAMP ctrl 25µM
Cc1onc(-c2ccccc2Cl)c1C(=O)Nc1cccc2nsnc12	TSHR ag inconclusive, HEK293 cAMP ctrl 32µM (no result: Casp1 inh)
CCC(SC1=Nc2ccccc2C2=NC(CC(C)C)C(=O)N12)C(=O)Nc1ccc2c(c1)OCO2 (stereo not given)	TSHR ag inconclusive, HEK293 cAMP ctrl 16µM
CCOC(=O)c1c(-c2ccc(C)o2)csc1NC(=O)CSc1nncs1	TSHR ag inconclusive, HEK293 cAMP ctrl 25µM
Nc1ncnc2c1ncn2[C@@H]1O[C@H](COP(=O)(O)O)[C@@H](O)[C@@H]1O	none
Nc1nc(-c2ccccc2)c(-c2ccccc2)c(-c2nc(N)nc(-c3ccccc3)c2-c2ccccc2)n1	none
c1ccc(Nc2c3c(nc4ncnn24)CCC3)cc1	none
COc1ccc(C(C)=O)cc1COC(=O)c1ccc2c(c1)OCO2	TSHR ag inconclusive, HEK293 cAMP ctrl 32µM
C=C1CCC(O)C/C1=C\C=C1/CCCC2(C)C1CCC2C(C)/C=C/C(C)C(C)C (stereo not given)	none (no result: TSHR ag, HEK293 cAMP ctrl)
Clc1ccc(C2=Nn3c(nnc3-c3n[nH]c4c3CCC4)SC2)cc1	TSHR ag inconclusive, HEK293 cAMP ctrl 25µM
O=C1CSC(c2cn(-c3ccccc3)nc2-c2ccccc2)N1Cc1ccco1 (stereo not given)	none (no result: TSHR ag)
Cc1cc(=O)oc2cc(OC(C)C)ccc12	none
O=C(c1ccco1)N1CCN(S(=O)(=O)c2ccc(C3CCCCC3)cc2)CC1	TSHR ag inconclusive, HEK293 cAMP ctrl 25µM
CCOC(=O)N/N=C1/C[C@@H](O)[C@@H](O)[C@@H]2[C@@H]3C(=O)N(C4CCCCC4)C(=O)[C@H]3CC[C@H]12	none
Cc1noc(C)c1CN1C(=O)NC(Cc2ccccc2)(Cc2ccccc2)C1=O	TSHR ag 25µM
Cc1nc2cncnc2n(Cc2ccccc2)c1=O	none
Fc1cccc(Cl)c1CSc1nnc(COc2cccc3cccnc23)o1	TSHR ag inconclusive, HEK293 cAMP ctrl 25µM
COC(=O)c1ccc(C(NC(=O)OCc2ccccc2)/C(C)=C/[C@@H](C)C(=O)NC2CCCCC2)cc1 (stereo not given in full)	TSHR ag inconclusive, HEK293 cAMP ctrl 16µM
COC(=O)c1ccc(C(NC(=O)OCc2ccccc2)/C(=C/[C@@H](C)C(=O)NCc2cccnc2)c2cccnc2)cc1 (stereo not given in full)	none
CC1=C(C(=O)Nc2ccccc2)C(c2ccc(C)o2)n2c(s/c(=C\c3ccco3)c2=O)=N1 (stereo not given)	none
O=C(N/N=C1/C[C@@H](O)[C@@H](O)[C@@H]2[C@@H]3C(=O)N(c4cccc(Oc5ccccc5)c4)C(=O)[C@H]3CC[C@@H]12)OCc1ccccc1	none
O=C(c1cnn2c(C(F)(F)F)cc(-c3ccc4c(c3)OCO4)nc12)N1CCCCC1	TSHR ag inconclusive, HEK293 cAMP ctrl 20µM
COc1ccc2c3c(cccc13)NN=C2C	Casp1 inh inconclusive, Caspase-7 inhib inconclusive
CCOC(C)(C)C	none
CCC/C=C(\CCC)C(NC(=O)c1cccs1)c1ccc(C(=O)OC)cc1 (stereo not given)	TSHR ag inconclusive, HEK293 cAMP ctrl 13µM
CCC(=O)CC(NC(=O)OC)c1ccc(F)cc1 (stereo not given)	none
Cc1cc(=O)oc2cc(OC(C)C(=O)N3CCCc4ccccc43)ccc12 (stereo not given)	TSHR ag inconclusive, HEK293 cAMP ctrl 25µM
[O-][n+]1onc2c1CCc1nnc(-c3ccccc3)cc1-2	none
Cc1ccc(-c2nnn(CC(=O)N(Cc3cccs3)C(C(=O)NC(C)(C)C)c3ccc(C)o3)n2)o1 (stereo not given)	TSHR ag inconclusive, HEK293 cAMP ctrl 25µM
COc1ccccc1CCn1c(=O)c(-c2cc(F)cc(F)c2)nc2cncnc21	TSHR ag inconclusive, HEK293 cAMP ctrl inconclusive
CN1CCN(C(=O)c2cnn3c(C(F)(F)F)cc(-c4ccc5c(c4)OCO5)nc23)CC1	none
O=c1oc2ccccc2n1CCn1c2ccccc2c2nc3ccccc3nc21	TSHR ag inconclusive, HEK293 cAMP ctrl 7.9µM
COc1cccc(/C=N/n2c(C)c3c(C)nnc(C)c3c2C)c1O	none (no result: TSHR ag)
COC(=O)[C@@H]1C[C@@H]2CC[C@@H](O)C[C@@H]2N1Cc1ccc(C)s1	none (no result: TSHR ag, HEK293 cAMP ctrl)
C[C@@H](C(=O)NCc1ccccc1)[C@H]1C[C@]1(C)[C@H](NC(=O)OCc1ccccc1)c1ccccc1	TSHR ag inconclusive, HEK293 cAMP ctrl 16µM
CCC/C=C(\CCC)C(NC(=O)c1ccc(C(=O)OC)cc1)c1ccc(C(=O)OC)cc1 (stereo not given)	TSHR ag inconclusive, HEK293 cAMP ctrl inconclusive
[O-][n+]1onc2c1CCc1c-2nc(-c2ccccc2)n1OCc1ccccc1	TSHR ag inconclusive, HEK293 cAMP ctrl 13µM
COC(=O)C1=C(C)NC(C)=C(C(=O)OC)C1C1CC=CCC1 (stereo not given)	TSHR ag 20µM
Cc1cccc(N(C)C(=O)c2cc3cc4ccc(C)cc4nc3o2)c1	TSHR ag inconclusive, HEK293 cAMP ctrl 10µM

From PubChem
